Source: PubChem (several laboratories)
Sampled rows, rich in hits. Any-hit rate of the full collection: about 2.9%.
FBA Mtb inh = Mtb FBA enzyme inhibitors, primary screen, biochemical, fluorescence, strain H37Rv; 360,000 compounds, 2.3% hits; AID 588726, 2011; inhibition, % at 1 µM; Fructose-bisphosphate aldolase (Mycobacterium tuberculosis (strain ATCC 25618 / H37Rv)), …; purified M. tuberculosis FBA, fluorescence read-out; in the data active = inhibition above about 27%;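 also: 0% = vehicle and 100% = reference inhibitor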
Target sequence (P9WQA3 whole entry, looked up): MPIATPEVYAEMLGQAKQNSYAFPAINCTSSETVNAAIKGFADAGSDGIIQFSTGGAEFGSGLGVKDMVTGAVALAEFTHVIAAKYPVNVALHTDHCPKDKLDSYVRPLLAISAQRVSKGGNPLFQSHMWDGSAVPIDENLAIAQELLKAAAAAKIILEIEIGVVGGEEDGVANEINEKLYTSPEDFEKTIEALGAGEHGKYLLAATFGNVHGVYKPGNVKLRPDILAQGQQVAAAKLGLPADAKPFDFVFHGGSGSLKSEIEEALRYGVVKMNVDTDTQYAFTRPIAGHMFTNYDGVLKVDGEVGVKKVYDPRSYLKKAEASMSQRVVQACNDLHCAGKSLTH
Mtb hypoxia inh = PubChem AID 1159583 | M. tuberculosis hypoxia-regulated fluorescent reporter, fluorescence | fluorescence inhibition, % (no concentration beside the values) | 300,000 compounds, 0.1% hits; in the data active = fluorescence inhibition mostly above about 23%, no sharp cut-off; inactive = mostly below about 17%
BioA inh = M. tuberculosis BioA enzyme inhibitors, primary screen, biochemical, plate reader, single point, HTS; purified M. tuberculosis BioA enzyme; inhibition, % at 9.99 µM; 360,000 compounds, 0.096% hits; in the data active = inhibition above about 40%
FadD28 binding = inhibitors of FadD28 bisubstrate probe binding, primary screen, biochemical, fluorescence polarization, single point; Mycobacterium tuberculosis FadD28 fatty-acid-AMP ligase; inhibition, % at 12.5 µM; 360,000 compounds, 0.22% hits; AID 588549, 2011; in the data active = inhibition above about 8.5%, passing the limit was not always enough
GDH-TPI inh = GDH-TPI coupling enzyme inhibitors, primary screen, artefact control for M. tuberculosis FBA inhibitor project, biochemical, absorbance, full deck. inhibition, % at 4.8 µM. 360,000 compounds, 1.2% hits. GDH-TPI coupled enzyme counterscreen, NADH absorbance; in the data active = inhibition above about 30%;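 also: 0% = DMSO wells and 100% = wells lacking the enzyme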
Active calls of the source: *; . = not tested or not shown; + = active, no number.

SMILES	FBA Mtb inh	Mtb hypoxia inh	BioA inh	FadD28 binding	GDH-TPI inh
COc1ccc(/C=N/NC(=O)c2ccc3c(c2)OCO3)c(C(=O)O)c1OC	1.4	.	-0.8	-2.2	33.3*
COc1cc(/C=N\Nc2nc3ccccc3o2)cc(OC)c1OC	4.7	.	0.1	1.3	34.2*
CC(=O)Nc1ccc2nc(-c3ccc(Br)o3)[nH]c2c1	3.4	12.1	.	-0.8	28.7
c1ccc(-c2csc(-c3ccncc3)n2)cc1	4.9	-2.7	-0.2	-0.4	2.5
CCCc1nc2sc(C(=O)OCC)c(N)c2c2c1COC(C)(C)C2	7.5	.	-1.4	-1.2	16.6
BrC(=C\c1ccccc1)/C=N/Nc1nc(N2CCOCC2)nc(N2CCOCC2)n1	-1.2	.	.	-1.1	31.0*
Cc1ccc(C(=O)OCC(=O)Nc2ccccc2)cc1S(=O)(=O)N1CCCCC1	-2.3	34.7*	0.0	0.7	-0.7
CCCn1c(CCC(=O)O)ccc1-c1ccccc1	14.7	2.9	.	-3.8	-9.3
Cc1sc2ncnc(N/N=C/c3ccccc3O)c2c1C	0.3	.	-0.8	-0.5	34.6*
CCOC(=O)c1nc(-c2ccccc2)oc1N(C)C	131.4*	.	-2.6	1.5	14.8
CCCCn1c(/N=C/c2ccc(N(C)C)cc2)nc2ccccc21	-3.9	.	-1.5	-1.2	52.2*
CC1(C)CC(=O)C=C(c2ccc3[nH]ccc3c2)C1	-2.3	0.8	1.1	-5.5	33.9*
Cc1cc(OCC(=O)NCc2ccccn2)c2c(C)c(C)c(=O)oc2c1	119.8*	5.8	-0.4	-0.5	21.6
C[C@@H]1CN([C@@H](C)CO)C(=O)c2cccc(NC(=O)c3nc4ccccc4s3)c2O[C@H]1CN(C)Cc1ccc(C(F)(F)F)cc1	.	.	-1.1	.	.
CCCCCCCCCCCCCCCC[n+]1cccc2ccccc21	0.5	9.6	.	16.6*	-1.1
Cc1ccc(S(=O)(=O)Nc2cccc3c2O[C@H](CN(C)Cc2ccc(C(F)(F)F)cc2)[C@H](C)CN([C@H](C)CO)C3=O)cc1	.	.	0.4	.	.
COCCn1c(C)cc2c(c1=O)C(c1ccco1)C(C#N)=C(N)O2 (stereo not given)	49.3*	-10.0	-1.3	-1.1	5.6
COc1ccccc1NS(=O)(=O)c1cccc(C(=O)N/N=C/c2ccc(C)o2)c1	-1.1	.	0.7	-2.8	40.5*
O=C(CNC1CCCCC1)Nc1cccc([N+](=O)[O-])c1	0.5	12.6	-1.5	-2.8	-1.5
O=C(NN1C(=O)/C(=C/c2ccc(O)cc2)SC1=S)c1cccc(O)c1	-12.8	-0.6	-26.1	19.1*	7.1
C=CCOc1ccc(/C=C2\C(=N)N3N=C(S(=O)(=O)CC)SC3=NC2=O)cc1OC	5.8	47.6*	-0.6	-2.3	14.0
C/C(=N\NC(=O)c1cc(-c2cccnc2)nc2ccccc12)c1ccc(O)cc1O	-0.7	.	-2.4	0.0	34.9*
COc1ccc(-c2nc(CNS(=O)(=O)c3ccc(OC)c(OC)c3)cs2)cc1	4.5	13.6	1.2	-6.2	9.3
Cc1nn(-c2ccccn2)c(N)c1N=O	-6.8	13.9	.	-3.0	15.7
Cc1noc(C)c1NC(=O)N(C)C[C@@H]1Oc2ccc(NC(=O)Nc3ccc4c(c3)OCO4)cc2CC(=O)N([C@H](C)CO)C[C@@H]1C	.	.	0.1	.	.
SMILES	FBA Mtb inh	Mtb hypoxia inh	BioA inh	FadD28 binding	GDH-TPI inh
CCN1CCN(CCCNC(=O)c2ccc3c(c2)N(Cc2ccccc2)CCS3)CC1	170.5*	11.7	-0.3	-1.8	-2.6
CCn1c(NC(=O)c2ccc(COc3ccc(C)cc3[N+](=O)[O-])o2)nc2ccccc21	0.9	2.4	-0.7	1.0	31.8*
CN1[C@H](C(=O)NCC(F)(F)F)[C@@H](CO)[C@@H]2Cn3c(ccc(-c4ccc(F)cc4)c3=O)[C@@H]21	.	.	2.7	.	.
O=C(NN=Cc1cn(-c2ccccc2)nc1-c1cc2ccccc2o1)c1cccnc1	.	-5.0	.	.	.
COc1ccc(/C=C/C(=O)Nc2nc(C)c(C(=O)N(C)C)s2)cc1	-2.7	7.7	.	-4.8	41.6*
CC1CC(C)CN(CCCNC(=O)c2cc3c(s2)-c2ccccc2OC3)C1 (stereo not given)	+	6.1	0.5	-14.7	14.5
C/C=C/c1ccc([C@H]2[C@@H](CO)N(Cc3ccccn3)[C@@H]2CNC(C)=O)cc1	.	.	3.7	.	.
O=C(/C=C/c1ccccc1)NC(=S)NNC(=O)c1cnccn1	4.9	.	-0.2	-1.3	40.7*
CS(=O)(=O)N1[C@@H]2c3ccc(C4=CCCC4)c(=O)n3C[C@H]1[C@H](CO)[C@H]2C(=O)N1CCCCC1	.	.	-1.1	.	.
CC1(C)CC(=O)C=C(c2cc3ccccc3s2)C1	10.0	4.5	-2.9	-1.0	30.2
CC(=O)c1ccc(-c2ccc(C(=O)N3CCC(C(N)=O)CC3)o2)cc1	117.9*	5.6	3.6	0.2	30.2
Cc1ccc(C2=NN(C(=O)c3cccs3)C(c3ccccc3O)C2)cc1 (stereo not given)	-0.1	-3.9	.	-4.7	-4.2
Cc1ccc(NC(=O)c2cc(S(=O)(=O)N(C)C)ccc2N2CCCC2)cc1S(=O)(=O)N(C)C	1.1	-4.9	.	-2.0	2.4
CCN1CCN(c2ccc(S(=O)(=O)N3CCOCC3)cc2NC(=O)/C=C/c2ccc(OC)c(OC)c2)CC1	4.9	.	-6.9	-0.4	33.8*
CC(=O)Nc1ccc2c3c(cccc13)C(=O)N(c1ccccc1)C2=O	+	5.3	.	-1.2	12.3
C/C(=N\NC(=O)c1ccc(N2CCCC2=O)cc1)c1ccc(O)cc1O	3.0	.	-0.3	-1.8	33.2*
O=C1CN(c2nc3nonc3nc2N2CCCCC2)CCN1	-3.1	-1.2	.	-2.0	35.4*
O=C(Nc1c(-c2ccccc2)nc2ccccn12)c1ccccc1	-1.4	14.2	1.4	0.1	0.8
COc1ccc(-c2cc(C(F)F)n3ncc(C(=O)N4CCCCC4)c3n2)cc1	26.0	15.6	-1.9	-0.9	41.8*
Cc1ccc(C)n1-c1nccc(-c2cccs2)n1	161.1*	6.8	1.8	0.7	-5.3
CC(C)C#Cc1cnc2c(c1)C(=O)N([C@H](C)CO)C[C@H](C)[C@@H](CN(C)C(=O)c1cccnc1)O2	.	.	-0.9	.	.
Cc1ccc(-c2cn3cccnc3n2)cc1NC(=O)c1ccc(Br)o1	+	22.5	8.4	-0.3	41.1*
CC(C)=CCn1c2ccc(NC(=O)Nc3cccnc3)cc2c(=O)n1C	141.4*	.	22.0	5.6	0.9
COc1ccc(/C=C2\C(=O)N(c3c(Cl)cc(Cl)cc3Cl)N=C2NC(=O)c2cccc([N+](=O)[O-])c2)cc1	-2.9	-6.0	0.0	8.4*	4.4
CN(C)CCON=C(c1ccc(Br)cc1)c1cccnc1	.	-7.6	.	.	.
COCCN1CCn2c(nc3cc(NC(=O)c4cccs4)ccc32)C1	-0.1	6.7	7.6	-1.9	23.9
C/C(=N\NC(=O)c1cccc(C)c1)c1ccc(N2CCOCC2)cc1	4.4	.	-0.8	-0.8	34.0*
O=C(C1CCCCC1)N1C[C@@H]2[C@H](c3ccccc31)[C@H](CO)N2CC1CCOCC1	.	.	-2.4	.	.
